An excerpt weighted towards active compounds, which were near 3.3% of everything screened.
RE007 growth inh: less growth of the S. pombe RE007 Vpr strain. S. pombe RE007 Vpr strain, BacTiter-Glo ATP luminescence, 24 h. Potency, µM (series often up to 92.2 µM), for the others: at the highest dose activity change, negative = less growth, actives largely listed as inhibitors. 360,000 tested, 0.21% active. AID 651644; active = well fitted falling curve with a large enough effect; inconclusive = small, poorly fitted or top-dose-only effect; inactive = no such curve, though single readings can be large or run the other way; also: nearly all actives have a fitted effect of over 50% in size
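Fission yeast RE007 carrying one integrated HIV-1 vpr copy, seeded at OD 0.01 in PMG+AL medium with 23 nL pinned compound. Grown 24 h at 30 degrees; viability read by BacTiter-Glo luminescence after 5 min.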
LmPK inh: blocks Leishmania mexicana pyruvate kinase activity; Q27686; purified LmPK, Kinase-Glo ATP luminescence, 1 h; Potency, µM (titrated, usually from 57.5 µM), without a hit: top-dose activity change, negative = inhibition, usual class: inhibitors; 290,000 tested, 0.37% active; AID 1721
Target sequence (Q27686 whole entry, looked up): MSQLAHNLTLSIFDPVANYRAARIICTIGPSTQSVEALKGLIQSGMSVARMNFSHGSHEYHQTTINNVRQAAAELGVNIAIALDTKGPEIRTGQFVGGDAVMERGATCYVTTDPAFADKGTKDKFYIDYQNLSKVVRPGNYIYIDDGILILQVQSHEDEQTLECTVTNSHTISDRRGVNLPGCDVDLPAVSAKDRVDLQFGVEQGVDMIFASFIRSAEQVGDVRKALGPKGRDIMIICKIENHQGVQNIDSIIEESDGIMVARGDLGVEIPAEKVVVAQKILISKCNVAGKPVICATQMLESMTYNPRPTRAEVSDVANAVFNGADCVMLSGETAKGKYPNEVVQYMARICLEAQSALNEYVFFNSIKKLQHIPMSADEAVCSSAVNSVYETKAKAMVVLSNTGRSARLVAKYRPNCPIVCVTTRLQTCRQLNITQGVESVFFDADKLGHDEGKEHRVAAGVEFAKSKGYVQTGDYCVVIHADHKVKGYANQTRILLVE
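In 50 mM imidazole pH 7.2 with 7 mM MgCl2, LmPK (0.1 nM) turned over PEP (0.5 mM) and ADP (0.1 mM) for 1 h at room temperature. Luciferase read-out of ATP.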
Giardia FBPA inh-1: inhibitors of Giardia lamblia fructose-1,6-bisphosphate aldolase. A8B2U2. purified Giardia FBPA. Potency, µM (highest dose often 59.6 µM), for inactives: top-dose activity, negative = inhibition, most hits filed as inhibitors. 290,000 tested, 0.71% active. AID 2451; also: nearly all actives have a fitted effect of over 55% in size
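40 nM FBPA preincubated 10 min at RT with compound (up to 57.5 uM final), then substrate plus GAPDH/TPI/NAD/arsenate coupling and diaphorase/resazurin added. Fluorescence read after 20 min at RT, 525/598 nm.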
Tb PYK inh: blocks Trypanosoma brucei pyruvate kinase. TbPYK enzyme, Kinase-Glo Plus ATP luminescence, 45 min. Q57TT1. AID 624173. Potency, µM (highest dose often 76.8 µM), inactives show at the highest dose activity, negative = inhibition, usual class: inhibitors. 410,000 tested, 0.12% active; also: nearly all actives have a fitted effect of over 50% in size
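Enzyme and substrate buffer are dispensed first and compound is pin-transferred. ADP at 130 uM final then starts the reaction, which runs 45 min at room temperature. Detection reagent is added for 10 min before luminescence is imaged.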
Sm TGR inh: S. mansoni TGR enzyme inhibition. 360,000 tested, 3% active. Potency, µM (highest dose often 114 µM), for the others: top-dose activity change, negative = inhibition, most hits filed as inhibitors. purified TGR, DTNB reduction, TNB absorbance 405 nm; also: nearly all actives have a fitted effect of over 60% in size
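First, TGR (20 nM dispensed) and NADPH were mixed with compound. Second, a 15 min room-temperature incubation followed. Third, further NADPH and then DTNB were added to start the reaction. Finally, TNB absorbance was monitored kinetically.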
Giardia growth: blocks growth of Giardia lamblia trophozoites; shares compounds with Giardia FBPA inh-1; 1,500 tested, 5% active; Potency, µM (top dose mostly 57.5 µM), for inactives: at the highest dose activity change, negative = inhibition, hits mostly inhibitors; AID 2785; Giardia lamblia trophozoite growth inhibition;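 also: trophozoites exposed to compound for 48 h at 37 °C; nearly all actives have a fitted effect of over 70% in size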
Mammal cell tox: mammalian cytotoxicity of Giardia aldolase inhibitor hits; shares compounds with Giardia FBPA inh-1; mammalian cell viability counter-screen, qHTS; Potency, µM (series often up to 57.5 µM), without a hit: at the top dose viability change, negative = toxicity, hits mostly inhibitors; 1,500 tested, 4% active; AID 2786;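 also: Chinese hamster ovary cells used as mammalian cytotoxicity surrogate; viability measured as cellular ATP by luminescence; compound exposure lasted 48 h before reading; nearly all actives have a fitted effect of over 60% in size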
Giardia FBPA inh-2: confirmation of Giardia fructose-bisphosphate aldolase inhibitors | shares compounds with Giardia FBPA inh-1 | purified Giardia aldolase enzyme activity, qHTS | Potency, µM (top dose mostly 57.5 µM), for the others: at the highest dose activity change, negative = inhibition, most hits filed as inhibitors | 1,500 tested, 5% active; also: nearly all actives have a fitted effect of over 45% in size
Rabbit FBPA inh: selectivity test for Giardia aldolase inhibitors: rabbit aldolase. shares compounds with Giardia FBPA inh-1. Rabbit muscle FBPA enzyme inhibition, selectivity counter-screen. Potency, µM (series often up to 57.5 µM), inactives show at the top dose activity, negative = inhibition, hits mostly inhibitors. 1,500 tested, 4% active. AID 2794; also: nearly all actives have a fitted effect of over 60% in size
GAPDH counter: GAPDH inhibition flagged for Giardia aldolase hits | shares compounds with Giardia FBPA inh-1 | GAPDH coupling enzyme counterscreen, biochemical, qHTS | Potency, µM (doses to about 57.5 µM), inactives show at the highest dose activity change, negative = inhibition, actives largely listed as inhibitors | 1,500 tested, 6% active | AID 2795; also: nearly all actives have a fitted effect of over 55% in size
Starred values were filed as active, the others as inactive; ? = inconclusive; . = not tested or not shown; [ ] = remark or other dose. Unless noted, calls follow the shape of the dose curve; as a rule, active = well fitted curve in the direction sought with a large enough effect; inconclusive = small, poorly fitted or top-dose-only effect, or another doubt; inactive = no such curve, though single readings can be large; an effect the other way counts as inactive or inconclusive. % is scaled to controls: 0 for no effect and ±100 for the full control effect; potency is read from the fitted curve at half-maximal effect.

SMILES	RE007 growth inh	LmPK inh	Giardia FBPA inh-1	Tb PYK inh	Sm TGR inh	Giardia growth	Mammal cell tox	Giardia FBPA inh-2	Rabbit FBPA inh	GAPDH counter
O=c1c2cn[nH]c2[nH]c(=S)n1-c1ccccc1F	6%	-1%	7.1µM*	?	?	2%[38.3 µM]	-2%	-3%	-6%	-1%
CC(=O)OCC1=C(C(=O)O)N2C(=O)[C@@H](N)[C@@H]2SC1	.	.	?	-7%[33.2 µM]	.	.	.	.	.	.
COC(=O)Nc1sc2c(c1C(N)=O)CCC(C)C2 (configuration not stated)	9%	0%	8.9µM*	-22%	-13%	-14%[38.3 µM]	8%	?	?	?
CCN1CCN(CCOc2ccccc2-c2ccccc2)CC1	2%	0%	?	4%	.	.	.	.	.	.
CCCN(CCC)CCc1ccc(O)c(O)c1	.	.	-16%	.	.	.	.	.	.	.
Cc1c(N=C2C=C(Br)C(=O)C(Br)=C2)c(=O)n(-c2ccccc2)n1C	?	?	14µM*	-29%	2.8µM*	-12%[10.4 µM]	0%	?	-27%	?
CC(=O)Nc1nc(C)nc(-c2ccccc2)c1C(C)=O	16%	0%	16µM*	-2%	-32%	23%	-7%	3%	9%	10%
CCC(NC(=O)NNC(N)=S)(C(F)(F)F)C(F)(F)F	-4%	-2%	20µM*	-8%	1%	17%	9%	6%	3%	7%
CCOC(=O)C1CCCN(Cc2cc(Br)c(OC)cc2OC)C1 (configuration not stated)	-20%	-5%	-17%	8%	-1%	.	.	.	.	.
O=C(CSC1CC(=O)N(CCc2ccccc2)C1=O)Nc1ccc(Br)cc1 (configuration not stated)	-3%	8%	-2%	-6%	?	.	.	.	.	.
O=C(C=Cc1ccccc1)c1c[nH]c2ccccc2c1=O	3%	.	.	-7%	.	.	.	.	.	.
CCCN(CC(=O)Nc1ccccc1C)C(=O)c1ccc2ccccc2n1	-14%	.	.	-10%	-5%	.	.	.	.	.
CN1CCc2c(sc3c2c(=O)n(-c2ccccc2)c2nncn32)C1	-3%	2%	-13%	?	-40%	.	.	.	.	.
CC(C)CC(=O)N1CCC(N(CCc2ccccc2)Cc2ccccc2)CC1	6%	-1%	25µM*	12%	3%	-12%	-8%	0%	0%	6%
Cc1ccc(-n2c(=S)[nH]c3[nH]ncc3c2=O)cc1	4%	-8%	16µM*	?	-2%	27%	-1%	-3%	3%	-10%
Clc1cccc(Nc2nc(N3CCOCC3)nc(N3CCOCC3)n2)c1	3%	0%	-20%	2%	-4%	.	.	.	.	.
O=C(Nc1nnc(-c2ccco2)o1)c1ccc(Br)s1	-2%	.	.	3%	.	.	.	.	.	.
CCOc1cc(/C=C(/C#N)C(=O)Nc2ccc(O)cc2)cc(Br)c1O	7%	5%	-9%	-3%	?	.	.	.	.	.
Cc1ccccc1OCC(=O)N/N=C/c1ccco1	3%	0%	0%	2%	-12%	.	.	.	.	.
Cc1ccc(Nc2cc(C)c3c(O)cccc3n2)cc1C	-10%	-2%	?	-9%	-18%	6%[38.3 µM]	-1%	?	?	21µM*
C=CCC(NCc1ccccc1)c1ccc(OC)cc1 (configuration not stated)	-10%	-1%	14µM*	-18%	2%	19%	4%	3%	8%	8%
c1ccc(-c2n[nH]c(-c3ccccn3)n2)nc1	-6%	16µM*	3.2µM*	-30%	-10%	-25%[38.3 µM]	-29%	9%	-8%	-12%
CC(=O)c1cc(NC(=O)c2cccc(C(F)(F)F)c2)c(=O)oc1/C=C/N(C)C	-3%	4%	0%	1%	5%	.	.	.	.	.
CCNC(=O)C1CCCN1C(=O)C(CCCN=C(N)N)NC(=O)C(CC(C)C)NC(=O)C(Cc1cn(Cc2ccccc2)cn1)NC(=O)C(Cc1ccc(O)cc1)NC(=O)C(CO)NC(=O)C(Cc1c[nH]c2ccccc12)NC(=O)C(Cc1cnc[nH]1)NC(=O)C1CCC(=O)N1 (configuration not stated)	-6%	-6%	10µM*	-1%	-13%	16%[38.3 µM]	2%	-4%	13%	0%
O=C(NC(=S)Nc1cccc(C(F)(F)F)c1)c1ccc2nonc2c1	?	8%	10µM*	-9%	?	6%[10.4 µM]	-9%	9%	0%	3%
c1ccc(-c2nn[nH]n2)nc1	19%	-4%	7.9µM*	-19%	0%	17%[38.3 µM]	10%	-4%	0%	-9%
CCc1c(O)nc(SC2CC(=O)N(c3ccc(F)c(Cl)c3)C2=O)[nH]c1=O (configuration not stated)	-3%	0%	3.2µM*	-5%	?	11%[38.3 µM]	-7%	?	15%	5%
O=c1c2cn[nH]c2[nH]c(=S)n1-c1ccccc1Cl	?	-4%	25µM*	-15%	-6%	28%	17%	7%	2%	13%
C=CCNC(=S)N/N=C1\CCS(=O)(=O)c2ccccc21	-12%	1%	7.1µM*	2%	-29%	-19%	12%	12%	8%	5%
O=S(=O)(c1ccccc1)c1ncc(C(F)(F)F)cc1O	-25%	6%	1%	12%	-8%	.	.	.	.	.

Screens from PubChem.
